Laboratory results reported in PubChem BioAssay AID1159580 (chemical genetic matrix, 2015).
“And” between values parts separate entries of the source, which are not always exact repeats. Identical values can stand only once. The campaign covered roughly 5,500 compounds. About 2,000 (36%) were called active. Inconclusive results (about 18%) are left out. Rule as the data show it: active = normalized growth mostly below about 0.91 (no sharp cut-off); inconclusive = no clear call, values can overlap the other calls; inactive = mostly above about 0.92. The list shows a part of the results.

Experiment: chemical genetic growth profiling, strain panel (AID 1159580);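 also: tested at 20 µM; growth read once vehicle control cultures reached saturation at 30 °C; 1 = growth at the plate median or of vehicle wells; lower values mean less growth of the strain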
Settings: S. cerevisiae deletion strains, growth OD

CO[C@H]1CC(O[C@@H]2/C(C)=C/C[C@@H]3C[C@@H](C[C@]4(CC[C@H](C)[C@@H](C5CCCCC5)O4)O3)OC(=O)[C@@H]3C=C(C)/C(=N\O)[C@H]4OC/C(=C\C=C\[C@@H]2C)[C@]43O)O[C@@H](C)C1O (some centres undefined)
normalized growth (locus YAL013W, strain DEP1, stronger effect = lower value): 0.956 (inactive) | normalized growth (locus YAL021C, strain ccr4, stronger effect = lower value): 1.09 (inactive) | normalized growth (locus YAL026C, strain drs2, stronger effect = lower value): 1.02 (inactive) | normalized growth (locus YAL030W, strain snc1, stronger effect = lower value): 1.02 (inactive) | normalized growth (locus YBL061C, strain skt5, stronger effect = lower value): 0.989 (inactive) | normalized growth (locus YBR009C, strain hhf1, stronger effect = lower value): 1.03 (inactive) | normalized growth (locus YBR021W, strain FUR4, stronger effect = lower value): 0.952 (inactive) | normalized growth (locus YBR023C, strain chs3, stronger effect = lower value): 0.991 (inactive) | normalized growth (locus YBR171W, strain sec66, stronger effect = lower value): 0.988 (inactive) | normalized growth (locus YBR229C, strain ROT2, stronger effect = lower value): 0.992 (inactive) | normalized growth (locus YBR231C, strain swc5, stronger effect = lower value): 0.877 (active) | normalized growth (locus YBR279W, strain paf1, stronger effect = lower value): 1.01 (inactive) | normalized growth (locus YCL011C, strain gbp2, stronger effect = lower value): 1 (inactive) | normalized growth (locus YCL016C, strain dcc1, stronger effect = lower value): 1.01 (inactive) | normalized growth (locus YCL029C, strain bik1, stronger effect = lower value): 0.984 (inactive) | normalized growth (locus YCL061C, strain MRC1, stronger effect = lower value): 1.02 (inactive) | normalized growth (locus YCL069W, strain vba3, stronger effect = lower value): 1.02 (inactive) | normalized growth (locus YCR088W, strain abp1, stronger effect = lower value): 1.02 (inactive) | normalized growth (locus YDL005C, strain med2, stronger effect = lower value): 1.02 (inactive) | normalized growth (locus YDL035C, strain GPR1, stronger effect = lower value): 0.949 (inactive) | normalized growth (locus YDL040C, strain nat1, stronger effect = lower value): 1.02 (inactive) | normalized growth (locus YDL074C, strain BRE1, stronger effect = lower value): 0.979 (inactive) | normalized growth (locus YDL101C, strain DUN1, stronger effect = lower value): 0.979 (inactive) | normalized growth (locus YDL134C, strain PPH21, stronger effect = lower value): 0.96 (inactive) | normalized growth (locus YDL185W, strain tfp1, stronger effect = lower value): 0.0713 (active) | normalized growth (locus YDL192W, strain arf1, stronger effect = lower value): 0.989 (inactive) | normalized growth (locus YDR001C, strain nth1, stronger effect = lower value): 1.01 (inactive) | normalized growth (locus YDR069C, strain doa4, stronger effect = lower value): 1 (inactive) | normalized growth (locus YDR101C, strain arx1, stronger effect = lower value): 0.998 (inactive) | normalized growth (locus YDR137W, strain rgp1, stronger effect = lower value): 0.39 (active) | normalized growth (locus YDR150W, strain NUM1, stronger effect = lower value): 0.984 (inactive) | normalized growth (locus YDR159W, strain sac3, stronger effect = lower value): 0.756 (active) | normalized growth (locus YDR162C, strain NBP2, stronger effect = lower value): 0.928 (inactive) | normalized growth (locus YDR195W, strain ref2): 0.883 (inactive) | normalized growth (locus YDR297W, strain sur2, stronger effect = lower value): 1.02 (inactive) | normalized growth (locus YDR318W, strain mcm21, stronger effect = lower value): 0.992 (inactive) | normalized growth (locus YDR334W, strain swr1, stronger effect = lower value): 1.02 (inactive) | normalized growth (locus YDR335W, strain msn5, stronger effect = lower value): 0.982 (inactive) | normalized growth (locus YDR388W, stronger effect = lower value): 0.991 (inactive) | normalized growth (locus YDR392W, strain spt3, stronger effect = lower value): 0.979 (inactive) | normalized growth (locus YDR502C, strain sam2, stronger effect = lower value): 0.983 (inactive) | normalized growth (locus YEL003W, strain gim4, stronger effect = lower value): 1.01 (inactive) | normalized growth (locus YEL037C, strain rad23, stronger effect = lower value): 1.02 (inactive) | normalized growth (locus YEL061C, strain CIN8 (second series), stronger effect = lower value): 1.02 (inactive) | normalized growth (locus YEL061C, strain CIN8, stronger effect = lower value): 0.987 (inactive) | normalized growth (locus YER015W, strain faa2, stronger effect = lower value): 0.997 (inactive) | normalized growth (locus YER016W, strain bim1, stronger effect = lower value): 0.989 (inactive) | normalized growth (locus YER110C, stronger effect = lower value): 0.994 (inactive) | normalized growth (locus YER111C, strain swi4, stronger effect = lower value): 1.02 (inactive) | normalized growth (locus YER155C, strain BEM2 (second series), stronger effect = lower value): 1 (inactive) | normalized growth (locus YER155C, strain BEM2, stronger effect = lower value): 1.02 (inactive) | normalized growth (locus YER167W, strain BCK2, stronger effect = lower value): 0.994 (inactive) | normalized growth (locus YFR010W, strain ubp6, stronger effect = lower value): 1.02 (inactive) | normalized growth (locus YGL078C, strain dbp3, stronger effect = lower value): 0.975 (inactive) | normalized growth (locus YGL086W, strain mad1, stronger effect = lower value): 1.01 (inactive) | normalized growth (locus YGL167C, strain pmr1, stronger effect = lower value): 1.01 (inactive) | normalized growth (locus YGL173C, strain kem1, stronger effect = lower value): 1.02 (inactive) | normalized growth (locus YGL227W, strain vid30, stronger effect = lower value): 1.03 (inactive) | normalized growth (locus YGL240W, strain doc1, stronger effect = lower value): 1.1 (inactive) | normalized growth (locus YGL248W, strain PDE1, stronger effect = lower value): 1 (inactive) | normalized growth (locus YGL253W, strain hxk2, stronger effect = lower value): 1.01 (inactive) | normalized growth (locus YGR135W, strain pre9, stronger effect = lower value): 0.974 (inactive) | normalized growth (locus YGR252W, strain gcn5, stronger effect = lower value): 1.06 (inactive) | normalized growth (locus YHR013C, strain ard1, stronger effect = lower value): 0.861 (inactive) | normalized growth (locus YHR027C, strain rpn1, stronger effect = lower value): 0.994 (inactive) | normalized growth (locus YHR030C, strain SLT2, stronger effect = lower value): 0.993 (inactive) and 0.435 (active) | normalized growth (locus YHR079C, strain IRE1 (second series), stronger effect = lower value): 0.988 (inactive) | normalized growth (locus YHR079C, strain IRE1, stronger effect = lower value): 0.831 (active) | normalized growth (locus YHR094C, strain hxt1, stronger effect = lower value): 1 (inactive) | normalized growth (locus YHR129C, strain ARP1, stronger effect = lower value): 0.99 (inactive) | normalized growth (locus YHR142W, strain chs7, stronger effect = lower value): 1.01 (inactive) | normalized growth (locus YHR200W, strain rpn10, stronger effect = lower value): 0.988 (inactive) | normalized growth (locus YIL066C, strain RNR3, stronger effect = lower value): 0.984 (inactive) | normalized growth (locus YIL073C, strain SPO22, stronger effect = lower value): 0.801 (inactive) | normalized growth (locus YIL125W, strain kgd1, stronger effect = lower value): 0.992 (inactive) | normalized growth (locus YIR030C, strain dcg1, stronger effect = lower value): 1 (inactive) | normalized growth (locus YJL092W, strain hpr5, stronger effect = lower value): 1.02 (inactive) | normalized growth (locus YJL095W, strain BCK1 (second series), stronger effect = lower value): 1.02 (inactive) | normalized growth (locus YJL095W, strain BCK1, stronger effect = lower value): 0.882 (inactive) and 0.512 (active) | normalized growth (locus YJL115W, strain asf1, stronger effect = lower value): 1.04 (inactive) | normalized growth (locus YJL129C, strain trk1, stronger effect = lower value): 0.901 (inactive) | normalized growth (locus YJL134W, strain LCB3, stronger effect = lower value): 0.984 (inactive) | normalized growth (locus YJL154C, strain vps35, stronger effect = lower value): 1.02 (inactive) | normalized growth (locus YJL164C, strain tpk1, stronger effect = lower value): 1.01 (inactive) | normalized growth (locus YJL166W, strain qcr8, stronger effect = lower value): 1.02 (inactive) | normalized growth (locus YJL168C, strain set2, stronger effect = lower value): 0.997 (inactive) | normalized growth (locus YJL187C, strain SWE1 (second series), stronger effect = lower value): 0.99 (inactive) | normalized growth (locus YJL187C, strain SWE1, stronger effect = lower value): 1.01 (inactive) | normalized growth (locus YJR043C, strain POL32, stronger effect = lower value): 0.977 (inactive)
